For 31 compounds, inhibition results are on record in ChEMBL document CHEMBL1961873, “Compounds: GSK PKIS; Assays: Nanosyn kinase panel” (2012).

Several values for one entry are separate records, joined by “and”; a condition that tells them apart may be missing. Identical values can stand only once.
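Also: reported figure is the mean percent inhibition of CAMK1D.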

Chain of Calcium/calmodulin-dependent protein kinase type 1D (Homo sapiens) (Q8IU85 whole entry, looked up): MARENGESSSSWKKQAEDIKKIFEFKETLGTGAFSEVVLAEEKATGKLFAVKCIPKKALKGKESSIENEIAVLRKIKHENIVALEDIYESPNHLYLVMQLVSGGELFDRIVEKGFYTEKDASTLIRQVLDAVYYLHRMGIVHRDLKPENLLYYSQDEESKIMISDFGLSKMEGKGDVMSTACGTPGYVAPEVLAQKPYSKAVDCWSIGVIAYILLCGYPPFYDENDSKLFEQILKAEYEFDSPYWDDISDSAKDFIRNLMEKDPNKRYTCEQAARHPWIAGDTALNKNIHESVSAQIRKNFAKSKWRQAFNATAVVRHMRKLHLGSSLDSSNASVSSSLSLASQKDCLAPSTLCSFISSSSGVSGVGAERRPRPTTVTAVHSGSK

The assay concerns the target Calcium/calmodulin-dependent protein kinase type 1D (Homo sapiens) (UniProt Q8IU85). Particulars: at 1 µM.
For orientation: inhibition means the change of the read-out against control, counted positive when it falls. On to `COc1cccc(-n2ncc3c(N/N=C/c4ccc(C(=O)NCCN(C)C)cc4)ncnc32)c1`, for which the inhibition worked out at 5.99%.
The figure for `CS(=O)(=O)Nc1ccc(-c2cc(-c3ccccc3)cc(C(N)=O)c2N)cc1` is -0.47%.
Consider `CCn1c(-c2nonc2N)nc2cncc(C(=O)NCCNC)c21`, for which the inhibition amounted to 0.83%.
The figure for `NS(=O)(=O)c1ccc(N/N=C2\C(=O)Nc3cccc(CCc4ccncc4)c32)cc1` is 1.14%; for `CCOc1ccc2c(-c3ccnc(Nc4cc(OC)cc(C(F)(F)F)c4)n3)cnn2n1` it is 2.28%.
The figure for `Cc1ccc(-c2cc3c(NC(=O)C4CC4)ncnc3o2)cc1` is 1.61%.
`COc1cc2c(cc1Nc1nc(Nc3cccc(F)c3C(N)=O)c3cc[nH]c3n1)N(C(=O)CN1CCN(C(C)C)CC1)CC2`: the inhibition was determined as 7.02%.
As to `Nc1ncnc2occ(-c3ccc(NC(=O)Nc4cc(C(F)(F)F)ccc4F)cc3)c12`, the inhibition is 4.86% and 2.86%.
Consider `CN1CCN(Cc2ccc(-c3cc4ncnc(Nc5ccc(OCc6cccc(F)c6)c(Cl)c5)c4s3)o2)CC1`, for which the inhibition was 2.5% and 0.41%.
Next, `NC(=O)c1ccc2c(-c3ccnc(NCCCO)n3)c(-c3ccc(F)cc3)nn2c1`: 1.6%.
Turning to `CN1CCC(n2cnc(-c3ccc(F)cc3)c2-c2ccnc(NCCO)n2)CC1`, the inhibition was -1.38%.
Next, `O=C(O[C@H]1CN[C@H](C#Cc2cc3ncnc(Nc4ccc5c(cnn5Cc5ccccc5)c4)c3s2)C1)N1CCOCC1`: 1.04%.
In the case of `Cc1c2ccc(N(C)c3ccnc(Nc4cccc(S(N)(=O)=O)c4)n3)cc2nn1C`, the inhibition came to 2.6%.
The figure for `CNC(=O)c1cncc(/C=C/c2ccccc2C)c1` is -0.91%.
Next, `COc1ccc(Nc2ncc(-c3ccccc3)o2)cc1OC`: 1.51%; `CS(=O)(=O)CCNCc1ccc(-c2ccc3ncnc(Nc4ccc(OCc5ccccc5)cc4)c3c2)o1`: 1.27%; `CCCNc1cccc(-n2ncc3c(N/N=C/c4ccncc4)ncnc32)c1`: 1.66%.
Next, `COc1c(C(N)=O)cc(-c2ccc(Cl)cc2)cc1-c1ccc(S(N)(=O)=O)cc1`: 3.09%; `COc1cccc(Nc2nccc(-c3cnn4ncccc34)n2)c1`: 4.71%.
For the compound `CN(c1ccc(NC(=O)NCCN2CCOCC2)cc1)c1ccnc(Nc2ccc(CS(C)(=O)=O)cc2)n1`, the inhibition is 0.15%.
With `COc1ccc(-c2nn3ncccc3c2-c2ccnc(Nc3ccc(F)c(F)c3)n2)cc1`, the inhibition was 1.91%.
`COc1cc(N2CCN(C(C)C)CC2)ccc1Nc1nc(Nc2cccc(F)c2C(=O)O)c2cc[nH]c2n1`: the inhibition was 4.47%.
The figure for `CC(C)c1ccc(-c2cc(-c3c[nH]nc3-c3ccccn3)ccn2)cc1` is 0.06%.
The figure for `CS(=O)(=O)Nc1ccc(-c2ccc3c(NC(=O)C4CC4)n[nH]c3c2)cc1` is 1.58%; for `Cn1c(-c2nonc2N)nc2cnccc21` it is 0.97%.
As to `CS(=O)(=O)CCNCc1ccoc1-c1ccc2ncnc(Nc3ccc(OCc4ccccc4)cc3)c2c1`, the inhibition was -0.02%.
The figure for `O=C(O[C@H]1CN[C@H](C#Cc2cc3ncnc(Nc4ccc5c(ccn5Cc5cc(F)ccc5F)c4)c3s2)C1)N1CCOCC1` is 2.19%; for `Nc1nccc(-c2c(-c3ccc(F)cc3)ncn2C2CCNCC2)n1` it is 0.76% and -0.11%; for `COC(=O)Nc1nc2cc(Oc3ccc(NC(=O)Nc4ccccc4)cc3)ccc2[nH]1` it is -1.18%.
Next, `CNC(=O)c1ncccc1Nc1nc(Nc2cc3c(cc2OC)CCCN3C(=O)CN(C)C)nc2[nH]ccc12`: 12.9%.
Next, `O=C(Nc1n[nH]c2nnc(-c3cccnc3)cc12)C1CC1`: 0.89%.
